Assay outcomes as filed in PubChem BioAssay.
Pf Dd2 growth: inhibitors of Plasmodium falciparum Dd2 growth; P. falciparum Dd2 growth, SYBR Green, 72 h; stronger effect = lower value; activity change, % at 10 µM; hit rate 2.3% among 94,000; AID 1159554; in the data active = activity change below about -80%; inconclusive = no clear call, values can overlap the other calls
T cruzi growth-1: T. cruzi proliferation inhibition. inhibition, % at 8.34 µM. hit rate 5.9% among 77,000. AID 624255. T. cruzi beta-gal in NIH3T3, GalScreen luminescence, 90 h;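 active = mean inhibition above about 93%, with at least 55% of replicates each passing it, limit read from the data, passing the limit was not always enough; inconclusive = only one of those two conditions holds; inactive = neither condition holds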
C diff growth: C. difficile growth inhibition; Clostridium difficile clinical isolate growth, OD600, 24 h; stronger effect = lower value; growth activity, negative = inhibition, % at 16 µg/mL (by protocol); hit rate 0.25% among 86,000; AID 1259249;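 active = mean growth activity at or below -80% and every replicate also at or below -80%; inconclusive = mean at or below -80% but some replicate above -80%; inactive = mean growth activity above -80%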;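 also: 0% = DMSO wells and -100% = levofloxacin 16 µg/mL wells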
T cruzi growth-2: inhibitors of T. cruzi proliferation | inhibition, % at 8.35 µM | hit rate 72% among 5,600 | shares compounds with T cruzi growth-1 | T. cruzi beta-gal in NIH3T3, GalScreen luminescence, 90 h;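 active = mean replicate inhibition above about 95% and at least 55% of replicates individually reaching it, limit read from the data; inconclusive = only one of the two criteria is met; inactive = neither criterion is met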
T cruzi growth-3: inhibitors of T. cruzi proliferation; shares compounds with T cruzi growth-1; T. cruzi beta-gal in NIH3T3, GalScreen luminescence, 90 h; inhibition, % at 2.09 µM; hit rate 21% among 5,600; AID 651740;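 active = mean inhibition above about 95%, with at least 55% of replicates also reaching it, limit read from the data; inconclusive = meets just one of the two conditions; inactive = meets neither condition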;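 also: plate controls were neutral control median for no effect and positive control median for full effect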
3T3 cytotox: NIH/3T3 (mouse) viability loss | shares compounds with T cruzi growth-1 | NIH/3T3 viability, CellTiter-Glo ATP luminescence, 90 h | cytotoxicity (signal decrease), % at 8.35 µM | hit rate 14% among 5,600;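 active = mean signal decrease across replicates above about 35% based on untreated-well scatter, with enough replicates individually passing, limit read from the data; inconclusive = no rule stated though some were filed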;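 also: 0% = median of neutral control wells and 100% = median of positive control wells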
3T3 cytotox 2: NIH/3T3 (mouse) viability loss. shares compounds with T cruzi growth-1. NIH/3T3 viability, CellTiter-Glo ATP luminescence, 90 h. inhibition, % at 24.9 µM. hit rate 56% among 5,600. AID 651744;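 active = mean loss of cell viability signal at or above a set limit, and enough replicates individually reaching it; inconclusive = meets only the mean limit or only the replicate share; inactive = meets neither condition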;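 also: 0% = median of neutral control wells and 100% = median of positive control wells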
* hit, by the source's call; ? = inconclusive; . = no result given. This is a sample that favours compounds with a hit; in the whole collection about 6.8% have one here.

SMILES | Pf Dd2 growth | T cruzi growth-1 | C diff growth | T cruzi growth-2 | T cruzi growth-3 | 3T3 cytotox | 3T3 cytotox 2
C[C@H]1CCCCO[C@@H](CN(C)Cc2ccncc2)[C@@H](C)CN([C@@H](C)CO)C(=O)c2cc(NC(=O)Nc3ccc(C(F)(F)F)cc3)ccc2O1 | -63.1 | 101.0* | -6.8 | 97.4* | 114.5* | -5.9 | 70.4*
C[C@H]1CN([C@@H](C)CO)C(=O)c2cc(NC(=O)Nc3ccc(C(F)(F)F)cc3)ccc2O[C@H]1CN(C)Cc1ccc(C(F)(F)F)cc1 | 36.1 | 40.8 | 22.0 | . | . | . | .
CC=Cc1ccc2n(c1=O)C[C@@H]1[C@@H](CO)[C@H](C(=O)NCc3ccncc3)N(Cc3cncnc3)[C@H]21 (mixture of isomers) | 3.7 | 39.5 | -1.6 | . | . | . | .
C[C@@H]1CN([C@@H](C)CO)C(=O)c2cc(C#CCC3CCCC3)cnc2O[C@H]1CN(C)C(=O)CC1CC1 | -33.2 | 100.1* | 14.8 | ? | 47.5 | 20.6 | 38.7*
OC[C@H]1[C@@H](c2ccc(-c3ccc(F)cc3)cc2)[C@@H]2CN(Cc3cccnc3)CCCCN12 | -58.9 | 99.2* | -0.8 | 99.3* | 33.8 | 29.5 | 104.8*
COCC(=O)N1CCCCN2[C@@H](CO)[C@@H](c3ccc(-c4ccc(OC)cc4)cc3)[C@@H]2C1 | 16.6 | 103.1* | -2.0 | 82.6 | 76.6 | -6.3 | -3.8
C[C@@H]1CCCCO[C@@H](CN(C)Cc2ccncc2)[C@H](C)CN([C@H](C)CO)C(=O)c2cc(NS(C)(=O)=O)ccc2O1 | 32.2 | 102.4* | 1.0 | -24.9 | -13.1 | 8.2 | 11.7
O=C(C[C@H]1CC[C@@H](NC(=O)CCN2CCCCC2)[C@H](CO)O1)Nc1ccccc1 | 38.2 | . | -7.3 | . | . | . | .
COc1ccc(S(=O)(=O)N[C@H]2C=C[C@H](CC(=O)N3CCC(Cc4ccccc4)CC3)O[C@H]2CO)cc1 | -28.6 | 24.5 | -6.6 | . | . | . | .
O=C(C[C@H]1C[C@H]2c3cc(NC(=O)c4cccnc4)ccc3O[C@H]2[C@@H](CO)O1)NCC1CC1 | -1.6 | 17.3 | 2.5 | . | . | . | .
CO[C@H]1CN(C)C(=O)c2cc(NC(=O)Nc3cccc(F)c3)ccc2OC[C@H](C)N(C(C)=O)C[C@@H]1C | 0.2 | -10.3 | . | . | . | . | .
C[C@@H]1CCCCO[C@@H](CN(C)Cc2ccc(C(=O)Nc3ccccc3N)cc2)[C@@H](C)CN([C@H](C)CO)C(=O)c2cc(NC(=O)Nc3ccccc3)ccc2O1 | -75.2 | 34.2 | . | . | . | . | .
CCCNC(=O)c1cc2c(c(-c3cccc(-c4ccc(C#N)cc4)c3)n1)[C@H](CCO)N(C(=O)CC)C2 | 1.3 | . | 8.0 | . | . | . | .
CCC(=O)N1CC[C@@H]2[C@H]1c1cc(-c3cccc(OC)c3)ccc1N(C)[C@@H]2CO | 2.3 | 105.4* | -8.1 | 104.5* | 108.5* | 27.3 | 15.4
Cc1noc(C)c1NC(=O)N(C)C[C@H]1Oc2c(NS(=O)(=O)c3ccccc3)cccc2C(=O)N([C@H](C)CO)C[C@@H]1C | 41.8 | . | 1.1 | . | . | . | .
C[C@@H]1CCCCO[C@@H](CN(C)C(=O)C2CCCCC2)[C@H](C)CN([C@H](C)CO)C(=O)c2cc(NC(=O)c3ccncc3)ccc2O1 | -3.3 | 64.6 | -0.5 | . | . | . | .
O=S(=O)(c1ccccc1)N1CC[C@@H]2[C@H](CO)Nc3ccc(C#Cc4ccccc4F)cc3[C@@H]21 | -28.2 | 69.2 | -2.8 | . | . | . | .
CC(C)NC(=O)N(C)C[C@H]1Oc2ccc(NS(=O)(=O)c3ccc(F)cc3)cc2CC(=O)N([C@@H](C)CO)C[C@@H]1C | 22.0 | 97.5 | 5.9 | . | . | . | .
COC(=O)C[C@H]1CC[C@@H]2[C@@H](COc3ccc(NC(=O)Cc4cccs4)cc3C(=O)N2C)O1 | . | -156.6 | -13.3 | . | . | . | .
COc1ccc(S(=O)(=O)N(C)C[C@H]2OCCCC[C@@H](C)Oc3ccc(NC(=O)NC(C)C)cc3C(=O)N([C@@H](C)CO)C[C@@H]2C)cc1 | . | -12.2 | -4.0 | . | . | . | .
COc1ccc2c3c(n(C)c2c1)[C@@H](CO)N(Cc1ccccc1F)CC31CN(CC2CC2)C1 | -7.9 | . | 7.4 | . | . | . | .
C[C@@H]1CCCCO[C@@H](CN(C)Cc2ccc3c(c2)OCO3)[C@@H](C)CN([C@H](C)CO)C(=O)c2cc(NC(=O)Nc3ccc(C(F)(F)F)cc3)ccc2O1 | -4.5 | 127.1* | -4.9 | 89.9 | 110.4* | 0.6 | 17.3
O=C([C@H]1[C@H](CO)[C@H]2Cn3c(cccc3=O)[C@@H]1N2CC1CC1)N1CCc2ccccc2C1 | . | 108.2* | -5.9 | 82.6 | 40.1 | 6.8 | 15.7
CC=Cc1ccc2n(c1=O)C[C@@H]1[C@@H](CO)[C@H](C(=O)NC3CCC3)N(C(=O)C3CC3)[C@H]21 (mixture of isomers) | 46.7 | . | -4.1 | . | . | . | .
COCCNC(=O)C[C@H]1CC[C@H]2[C@@H](COc3ccc(NC(=O)c4ccno4)cc3C(=O)N2C)O1 | 5.2 | 17.3 | -2.4 | . | . | . | .
SMILES | Pf Dd2 growth | T cruzi growth-1 | C diff growth | T cruzi growth-2 | T cruzi growth-3 | 3T3 cytotox | 3T3 cytotox 2
C[C@@H]1CN([C@H](C)CO)C(=O)c2cc(NC(=O)Nc3ccc4c(c3)OCO4)ccc2O[C@@H](C)CCCCO[C@H]1CN(C)S(=O)(=O)c1ccc(F)cc1 | -71.1 | 73.6 | -7.2 | . | . | . | .
Cc1noc(C)c1NC(=O)Nc1ccc2c(c1)C(=O)N([C@@H](C)CO)C[C@@H](C)[C@H](CN(C)C(=O)Nc1ccc(F)cc1)O2 | 30.5 | 10.1 | 1.2 | . | . | . | .
C[C@H]1CN([C@@H](C)CO)C(=O)c2cc(C3=CCCC3)cnc2O[C@H]1CN(C)Cc1cccnc1 | 13.5 | . | 2.4 | . | . | . | .
C[C@@H]1CN([C@@H](C)CO)S(=O)(=O)c2ccc(C3=CCCC3)cc2O[C@@H]1CN(C)C(=O)c1ccccc1 | -33.0 | 100.0* | -6.1 | 113.6* | 86.4 | 13.2 | 17.7
O=C(C[C@@H]1C[C@@H]2c3cc(NS(=O)(=O)c4ccccc4)ccc3O[C@@H]2[C@H](CO)O1)N1CCCCC1 | -3.3 | 104.4* | -8.4 | 63.7 | 1.5 | 21.5 | 18.4
Cc1ccc(S(=O)(=O)N(C)C[C@H]2OCCCC[C@H](C)Oc3ccc(NC(=O)Nc4ccccc4)cc3C(=O)N([C@H](C)CO)C[C@H]2C)cc1 | -88.4* | ? | 1.6 | 110.8* | 32.4 | -3.2 | -4.1
C[C@H]1CN([C@@H](C)CO)S(=O)(=O)c2ccc(-c3ccc(F)cc3)cc2O[C@H]1CN(C)C(=O)C1CCCCC1 | -49.0 | 112.0* | 3.1 | 96.4* | 56.9 | 20.7 | 101.3*
C[C@@H]1CCCCO[C@H](CN(C)S(=O)(=O)c2ccc(Cl)cc2)[C@@H](C)CN([C@@H](C)CO)C(=O)c2cc(NS(=O)(=O)c3ccc(Cl)cc3)ccc2O1 | -68.5 | . | -9.9 | . | . | . | .
COCC#Cc1ccc([C@H]2[C@@H](CO)N3CCCCN(C(=O)NC4CCCC4)C[C@H]23)cc1 | -3.5 | 76.3 | -2.7 | . | . | . | .
O=C(CC1CC1)Nc1ccc2c(c1)[C@H]1C[C@@H](CC(=O)N3CCCCC3)O[C@@H](CO)[C@H]1O2 | -16.2 | 86.5 | 0.3 | . | . | . | .
C[C@@H]1CN([C@H](C)CO)C(=O)c2cc(NC(=O)CCC(F)(F)F)ccc2O[C@@H]1CN(C)Cc1ccccc1 | -13.8 | -6.8 | -1.1 | . | . | . | .
C[C@H]1CCCCO[C@H](CN(C)CC2CC2)[C@@H](C)CN([C@@H](C)CO)C(=O)c2cc(NS(=O)(=O)c3ccc(F)cc3)ccc2O1 | -47.3 | 49.8 | 1.6 | . | . | . | .
